Assay results: PubChem BioAssay (NCI)
The panel holds about 83,000 compounds, 20% with a hit somewhere; the sample as a whole holds those more often.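 Assay: single dose, 48 h. Readout: percent growth (0 = no net growth; negative = cell death). Active: <10.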 Values without a mark were called inactive. Active and inactive are the calls of the source.

The compounds below were run on SK-MEL-2 melanoma (assay: NCI-60 one-dose screen, 48 h (100 = growth as untreated, 0 = no growth, -100 = all killed)). Conditions: 10 µM unless noted.
Experimental: Growth inhibition of the SK-MEL-2 human tumor cell line is measured as a screen for anti-cancer activity. Cells are grown in 96 well plates and exposed to the test compound for 48 hours. Compounds are tested at a single concentration, which is 10^-5 M for most compounds. The reported endpoint is percent growth (GI% or GIPRCNT), where numbers from 0 - 100% represent growth inhibition, and numbers from -100% - 0 represent cell death. For example, a value of 40 represents 60% growth inhibition. A value of 0 means no net growth occurred over the course of the experiment. A value of -40 indicates 40% of cells at the beginning of the experiment died by the end of the experiment. A value of -100 means all cells are dead at the end of the experiment.
NCI-60 Human Tumor Cell Lines Screen was performed using the standard one-dose NCI protocol, which is described in more detail at https://dtp.cancer.gov/discovery_development/nci-60/default.htm.
Compounds with GIPRCNT values below 10 were considered active. Activity score was based on GIPRCNT using the following formula: […]
Score is 0 for GIPRCNT values of 100 or above, 50 for GIPRCNT values of 0, and 100 for GIPRCNT values of -100.

Structure (SMILES)	growth
OCCNCCNC(Cc1ccc(Cl)cc1)c1ccccc1 (stereo not given)	86.6%
O=C1/C(=C/c2ccccc2F)CN(C(=O)C(Cl)Cl)C/C1=C\c1ccccc1F	-2.69% (active)
N#CC1=C(N)Oc2ccc3ccccc3c2C1c1ccc([N+](=O)[O-])cc1 (stereo not given)	93.9%
CC1(C)N=C(N)N=C(N)N1c1cccc(CCc2ccccc2)c1	50.3%
Clc1ccc(-c2cc(-c3ccccc3)nc(NCCNc3ccnc4cc(Cl)ccc34)n2)cc1	78.8%
COc1ccc2c(c1)c(-c1nc(-c3c[nH]c4ncccc34)cs1)cn2CCCN1CCOCC1	11.4%
CCN1C(=O)N(CC)C2C1N=C(SCc1ccc(Cl)cc1)N2/N=C/C=C/c1ccccc1OC (stereo not given)	57.7%
CC1=C(C(=O)Nc2ccccc2)C(c2ccc3c(c2)OCO3)NC(=S)N1 (stereo not given)	106%
CCN(CC)CCN1C(=O)c2c(c(C)c3c(oc4ccc(O)cc43)c2C)C1=O	89%
COc1ccc(/C(C)=C(/c2ccc(OCCCN(C)C)cc2)c2ccc(OC(=O)c3ccccc3)cc2)cc1	90.9%
O=c1nc(-c2ccccc2)c2cc(-c3ccc(C(F)(F)F)nc3)ccc2[nH]1	103%
Ic1ccccc1I	85.4%
COc1cc(-c2nc3c(ncc4ccc(=O)n(-c5ccccc5)c43)s2)cc(OC)c1OC	88.4%
CCN1CCN(CCNc2nccc(-c3c(-c4ccc(F)c(OC)c4)nc4sccn34)n2)S1(=O)=O	37.7%
COc1ccc(-c2ccc(-c3ccc(C(=N)N)nc3)s2)cc1Cl	102%
C=CC(=O)Nc1ccc(Nc2nccc(-c3ccc(N4CCCC4)c(C#N)c3)n2)cc1	-0.218% (active)
Nc1nc(N)c(N=Nc2ccccc2)c(-c2ccccc2)n1	85.3%
C/C(=N\O)[C@@H]1CC[C@]2(CO)CC[C@]3(C)[C@H](CC[C@@H]4[C@@]5(C)CCCNC(C)(C)[C@@H]5CC[C@]43C)[C@@H]12	95.2%
CN(CCC(=O)c1ccccc1)CCC(=O)c1ccccc1	91%
Cc1cc(Nc2ccc(C(=O)N3CCCC3)cc2)nc(NCCCNc2ccnc3cc(Cl)ccc23)n1	99.5%

Structure (SMILES)	growth
COCCn1cc(-c2csc(-c3c[nH]c4ccc(Br)cc34)n2)c2cccnc21	35.9%
COc1ccc2c(c1)c(-c1nc(-c3c[nH]c4ncccc34)cs1)cn2CCO	48.7%
O=C(Cc1ccc(NC(=O)c2cccc(Cl)c2)cc1)NCc1ccccc1	46.8%
Cc1nc2cc(O)c(O)cc2cc1Oc1ccc(NC(=O)Nc2ccc(Cl)c(Cl)c2)cc1	77.7%
C/C(=N\O)c1ccc(NC(=O)CSc2nnc(-c3cc(-c4ccc(S(N)(=O)=O)cc4)nc4ccccc34)n2-c2ccccc2)cc1	84%
CCN1CCN(C(=O)[C@]23CC[C@@H](C)[C@H](C)[C@@H]2C2=CC[C@@H]4[C@@]5(C)C/C(=C/c6cccnc6)C(=O)C(C)(C)[C@@H]5CC[C@@]4(C)[C@]2(C)CC3)CC1	28.3%
CC1(C)[C@@H](O[C@@H]2OC[C@@H](O[C@@H]3O[C@H](CO)[C@@H](O)[C@H](O)[C@H]3O[C@@H]3OC[C@@H](O)[C@H](O)[C@H]3O)[C@H](O)[C@H]2O[C@@H]2O[C@H](CO)[C@@H](O)[C@H](O)[C@H]2O)CC[C@]2(C)[C@H]3CC[C@]45OC[C@@]6(CC[C@](C)(C=O)C[C@H]64)[C@H](O)C[C@@]5(C)[C@]3(C)CC[C@@H]12	-90.2% (active)
COc1cc(OC)c2sc(-c3ccc(-n4cncc4-c4cc(OC)c(OC)c(OC)c4)cc3)nc2c1	55.4%
O=S1(=O)C=C(c2ccccc2)C(c2ccccc2)=C1	52.1%
CC1(C)NCCC[C@]2(C)[C@H]3CC[C@H]4[C@H]5[C@H](C(=O)/C=C/c6cccnc6)CCC[C@]5(CO)CC[C@@]4(C)[C@]3(C)CC[C@@H]12	96.9%
C[n+]1ccc(CCc2c[nH]c3ccccc23)cc1	81.7%
CCN(CC)CCCN1C(=O)c2c(c(C)c3c(oc4ccc(OC)cc43)c2C)C1=O	108%
COc1cc(Cl)c(C)cc1NC(=O)c1cc2ccccc2cc1O	-33.1% (active)
COc1ccc(-c2nc(/C=C3\C(=O)N(C)c4ccccc43)c3ccccn23)cc1	83.7%
O=C(Nc1cnc(Nc2ccc(N3CCOCC3)nc2)nc1Oc1ccc(C(F)(F)F)cc1)c1ccncc1	94.8%
C=C(C)[C@@H]1CC[C@]2(COC(C)=O)CC[C@]3(C)[C@H](CC[C@@H]4[C@@]5(C)CCCN(C(C)=O)C(C)(C)[C@@H]5CC[C@]43C)[C@@H]12	61.3%
CC1C=CC(OC(=O)C(C)(O)CCC(O)(C(=O)OC2CC(O)C(C(C)C)CC2(C)O)C(C)C)(C(C)C)CC1 (stereo not given)	-81.6% [4.63 µM] (active)
CC(C)(C)c1cc(Cl)c(O)c(CNCCO)c1	113%
C[C@H](C(=O)N(CCc1ccc(Cl)c(Cl)c1)Cc1cncs1)[C@@H]1CC[C@H](C[C@H](C)n2cc(CN3CCC(c4ccc(Cl)cc4)CC3)nn2)O1	106%
O=C(N/N=C\c1cccc([N+](=O)[O-])c1)N/N=C/c1cccc([N+](=O)[O-])c1	108%
